ClpP mod – qHTS Assay for Activators of ClpP; Potency, µM (series often up to 57.5 µM); 1.9% of 340,000 active; purified B. subtilis ClpP, FRET peptide cleavage, 20 min; AID 651965, 2013; ATP-dependent Clp protease proteolytic subunit (Bacillus subtilis (strain 168)), P80244; active means well fitted falling curve with a large enough effect; inconclusive means small, poorly fitted or top-dose-only effect; inactive means no such curve, though single readings can be large or run the other way; further: the source files actives as falling curves though it sought activators and does not explain the sign; nearly all actives have a fitted effect of over 65% in size
Target sequence (P80244 whole entry, looked up): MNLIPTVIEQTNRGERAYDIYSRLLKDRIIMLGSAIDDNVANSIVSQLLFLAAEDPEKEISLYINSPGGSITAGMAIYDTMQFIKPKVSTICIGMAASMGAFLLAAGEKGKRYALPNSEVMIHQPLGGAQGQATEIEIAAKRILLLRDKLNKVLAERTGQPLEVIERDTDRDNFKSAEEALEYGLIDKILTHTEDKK
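FRET quenching reversal measured ClpP activation: 10 microg/mL B. subtilis ClpP at pH 8 with the FRET-FV decapeptide, read at 430 nm after 320 nm excitation. The 20-min minus 0-min signal was scaled between DMSO/no-enzyme wells and ADEP (5.8 microM final).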
GLP1R ag – qHTS of GLP-1 Receptor Agonists; Glucagon-like peptide 1 receptor (Homo sapiens), P43220; HEK293 GLP-1R CRE-luciferase, luminescence, 4-6 h; cells express a hypersensitive GLP-1R form; Potency, µM (series often up to 45.6 µM), actives largely listed as activators; 0.007% of 380,000 active
Target sequence (P43220 whole entry, looked up): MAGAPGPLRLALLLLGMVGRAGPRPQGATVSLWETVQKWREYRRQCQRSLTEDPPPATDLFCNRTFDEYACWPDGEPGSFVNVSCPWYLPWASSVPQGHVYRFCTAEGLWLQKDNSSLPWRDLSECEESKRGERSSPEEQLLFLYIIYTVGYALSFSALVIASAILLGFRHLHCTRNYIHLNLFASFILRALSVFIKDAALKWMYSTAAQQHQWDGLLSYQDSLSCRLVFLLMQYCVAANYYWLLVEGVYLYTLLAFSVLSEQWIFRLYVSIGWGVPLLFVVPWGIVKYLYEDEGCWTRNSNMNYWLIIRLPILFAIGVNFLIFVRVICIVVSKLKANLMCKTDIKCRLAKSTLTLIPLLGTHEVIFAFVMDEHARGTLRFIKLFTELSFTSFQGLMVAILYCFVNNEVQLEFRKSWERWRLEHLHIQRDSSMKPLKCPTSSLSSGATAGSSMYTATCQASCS
HEK293 tox – qHTS of GLP-1 Receptor Inverse Agonists: Cytotox Screen. Potency, µM (top dose mostly 38.3 µM), usual class: inhibitors. 0.13% of 410,000 active. AID 624418, 2012. HEK293 cAMP-luciferase reporter cells, luminescence, 24 h;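 further: loss of luciferase light is scored as toxicity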
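A 23 nL compound transfer followed 12 hours of cell culture at 37 deg C; exposure then lasted 24 hr. Luciferase assay detection reagent was dispensed and plates read for luminescence after a 12 min room-temperature wait.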
GLP-1R inv ag – qHTS of GLP-1 Receptor Inverse Agonists (Inhibition Mode). HEK293 GLP-1R CRE-luciferase, luminescence, 24 h; GLP-1R form is constitutively active. 1.6% of 410,000 active. Potency, µM (highest dose often 38.3 µM), most hits filed as inhibitors. Glucagon-like peptide 1 receptor (Homo sapiens), P43220; further: nearly all actives have a fitted effect of over 55% in size
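GLP-1R inverse agonism mode: basal reporter luminescence in engineered HEK293 cells measured after one day of compound exposure at 37 deg C, with a 12 min room-temperature detection step.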
Of the large screens only hits and unclear results are named; the others gave an inactive call. An excerpt weighted towards active compounds, which were near 3.2% of everything screened. Unless noted, the call rests on the fitted dose curve; in most records, active means well fitted curve in the direction sought with a large enough effect; inconclusive means small, poorly fitted or top-dose-only effect, or another doubt; inactive means no such curve, though single readings can be large; an effect the other way counts as inactive or inconclusive.

COc1cccc(Oc2ccc(N)cn2)c1	ClpP mod 25.1µM
O=C(Nc1ncc2c(n1)-c1ccccc1OC2)c1ccc(Cl)cc1Cl	ClpP mod 35µM
O=C(CCCc1ccccc1)Nc1cccc(C(=O)O)c1	GLP-1R inv ag 2µM (no result: ClpP mod)
CC(C)N(Cc1nc(-c2ccccc2)no1)C(=O)c1ccc(Cl)cc1	GLP-1R inv ag 11µM
Cc1cc(C)c2c(=O)cc(C(=O)Nc3nc4ccc(F)cc4s3)oc2c1	none (no result: GLP1R ag)
Cc1ccc(C)c(CSc2cn(CCNC(=O)c3ccccc3F)c3ccccc23)c1	GLP-1R inv ag inconclusive
O=C(NCCn1cc(SCc2ccccc2)c2ccccc21)c1ccccc1F	GLP-1R inv ag 10µM
Cc1cccc(-n2cc(-c3ccccc3)nc2SCC(=O)Nc2ccccc2Cl)c1	GLP-1R inv ag inconclusive (no result: GLP1R ag)
O=C(c1ccccc1)C1N=NCC1c1ccc(Cl)cc1 (centres undefined)	GLP-1R inv ag 10µM (no result: ClpP mod)
CC(CN1CCOCC1)C(Cc1ccccc1)(Cc1ccccc1)C(=O)N1CCCC1 (centres undefined)	none (no result: ClpP mod, HEK293 tox, GLP-1R inv ag)
COc1ccc(-c2csc(N(CCCN(C)C)C(=O)c3ccc(Br)cc3)n2)cc1	HEK293 tox inconclusive, GLP-1R inv ag inconclusive
COc1ccc(-c2cn3nc(N4CCC(C(=O)Nc5cc(Cl)ccc5OC)CC4)sc3n2)cc1	none (no result: GLP1R ag)
O=C(CCNC(=O)c1ccc(Br)o1)NCc1ccc(Cl)cc1	GLP-1R inv ag inconclusive
CN(CC(=O)Nc1ccc(OC(F)(F)F)cc1)C(=O)Cc1ccc2c(c1)CCC2	GLP-1R inv ag 5.6µM
COc1ccc(S(=O)(=O)NCCSCc2cccc(C)c2)cc1Br	GLP-1R inv ag 11µM
CC(C)(C)C1CCc2c(sc3nc(-c4cc5cc(Br)ccc5oc4=O)[nH]c(=O)c23)C1 (centres undefined)	none (no result: GLP1R ag)
C[n+]1ccc(/C=C/c2ccc([N+](C)(C)C)cc2)c2ccccc21	none (no result: GLP1R ag, HEK293 tox, GLP-1R inv ag)
COc1ccc(-c2nc(C#N)c(NCc3ccccc3Cl)o2)cc1	ClpP mod 35µM
CN(C(=O)c1ccno1)c1nnc(-c2ccccn2)s1	none
Cc1ccc(C)c(N2CCN(C(=O)C(C)n3nc(C)c4sc5ccccc5c4c3=O)CC2)c1 (centres undefined)	none (no result: GLP1R ag)
CCCCOc1ccc(C(=O)Nc2ccc3c(c2)N(C(C)=O)CCC3)cc1	GLP-1R inv ag 1.1µM (no result: GLP1R ag)
CCCCc1cc(=O)oc2c(C)c(OCC(=O)N3CCC(C(=O)O)(c4ccccc4)CC3)ccc12	none
S=c1[nH]nc(C23CC4CC(CC(C4)C2)C3)n1Cc1ccco1	GLP-1R inv ag 7.9µM
Cc1cccc(C)c1-n1c(C)cc(/C=N/NC(N)=S)c1C	HEK293 tox inconclusive, GLP-1R inv ag 11.2µM
NC(N)=N/N=C(\N=Nc1ccccc1)c1ccc(Cl)cc1	HEK293 tox inconclusive, GLP-1R inv ag 10µM
COc1ccc(C2c3[nH]c4ccccc4c3CCN2Cc2ccoc2)c(F)c1 (centres undefined)	GLP-1R inv ag 4.5µM
Cc1ccc(S(=O)(=O)NCC(Nc2cccc(Cl)c2)c2ccccc2)cc1 (centres undefined)	GLP-1R inv ag 11µM
CCC(=O)NCCc1nc2cc(NC(=O)c3cccc(Br)c3)ccc2n1C	none (no result: GLP1R ag)
CN1CC[n+]2cnc3ccccc3c21	ClpP mod 28.2µM
Cc1ccc(Sc2ncccc2COC(=O)Nc2ccccc2)cc1	GLP-1R inv ag 7.9µM
COc1ccc(-c2cccc(NS(=O)(=O)c3cc(C)c(Cl)cc3C)c2)nn1	none (no result: GLP1R ag)
Cc1nc([N+](=O)[O-])cn1CC(O)c1ccc2c(c1)OCO2 (centres undefined)	none (no result: GLP1R ag, HEK293 tox, GLP-1R inv ag)
Cc1cc(=O)oc2cc(OCC3CC(c4ccc(Cl)cc4)=NO3)ccc12 (centres undefined)	ClpP mod 28µM
Cc1cccc2cc(C#N)c(NCCNC(=O)NC3CCCCC3)nc12	ClpP mod inconclusive
Cc1ccc(NC(=O)C2CCCN(c3ncnc4c3nc3n4CCCCC3)C2)cc1F (centres undefined)	GLP-1R inv ag 3.5µM (no result: GLP1R ag)
O=C(c1ccccc1)N1CCN(CC#Cc2ccccc2)CC1	none
CC(C)(C)c1ccc(C(=O)NC(=S)N2CCCCCC2)cc1	HEK293 tox inconclusive, GLP-1R inv ag 7.1µM
CN(C)S(=O)(=O)Oc1ccccc1C(=O)Nc1ccc(F)cc1F	none (no result: ClpP mod)
CCN(CC(=O)NC1CCS(=O)(=O)C1)S(=O)(=O)c1ccc2ccccc2c1 (centres undefined)	ClpP mod 25µM
CCN(CC)CCNC(=O)c1ccc(NC(=O)c2cccc(S(=O)(=O)N3CCc4ccccc43)c2)cc1	HEK293 tox inconclusive, GLP-1R inv ag inconclusive
N#Cc1c(N)n(C2CCCCC2)c2nc3ccccc3nc12	ClpP mod 32µM
Cc1ccc(N=C2SC(C(=O)Nc3ccc(OC(F)(F)F)cc3)C(N)=C2C(=O)Nc2c(C)cc(C)cc2C)cc1 (centres undefined)	ClpP mod inconclusive, HEK293 tox inconclusive, GLP-1R inv ag 2.82µM
Oc1cccc(C2c3[nH]c4ccccc4c3CCN2Cc2ccc3c(c2)CCO3)c1 (centres undefined)	HEK293 tox inconclusive, GLP-1R inv ag 2.8µM
CC(C)(C)OC(=O)N(CCc1ccccc1)Cc1ccc(OCc2cccc(NC(=O)C3CCC3)c2)cc1	GLP-1R inv ag inconclusive
CCN(CC)CCCN(Cc1cc2cc3c(cc2[nH]c1=O)OCO3)C(=O)Nc1ccccc1OC	ClpP mod 32µM, GLP-1R inv ag inconclusive
O=C(NCCNC(=O)c1ccc(Br)o1)c1cccnc1	ClpP mod 25.1µM
Cc1cccc(C)c1Nc1nn2c(=O)c3cc4c(cc3nc2s1)OCO4	none (no result: GLP1R ag)
Cc1c(C(=O)Nc2ccc3oc(-c4cccnc4)nc3c2)oc2ccccc12	ClpP mod 8.9µM
COc1ccc(N2C(=O)C(CC(=O)Nc3ccc(F)cc3)N(CCC3=CCCCC3)C2=O)cc1 (centres undefined)	none (no result: GLP1R ag)
CCNC(=S)N(CCc1cccc(C)c1)Cc1cc2cc(OC)c(OC)cc2[nH]c1=O	ClpP mod 18µM
CCOc1ccc(NC(=S)N(CCc2c(C)[nH]c3ccc(C)cc23)Cc2ccco2)cc1	GLP-1R inv ag 7.9µM
OC(COc1ccc(CNCCc2ccc(C(F)(F)F)cc2)cc1)CN1CCCCC1 (centres undefined)	HEK293 tox inconclusive, GLP-1R inv ag 2.2µM (no result: ClpP mod)
N#CC(c1ccccc1)C(CC(=NO)c1ccccc1)c1ccccc1 (centres undefined)	GLP-1R inv ag 8.91µM
O=S(=O)(NCC(c1ccco1)N1CCOCC1)c1ccc(F)cc1 (centres undefined)	none (no result: GLP1R ag)
O=C(NC(=S)Nc1ccccc1N1CCOCC1)c1cccc([N+](=O)[O-])c1	HEK293 tox inconclusive, GLP-1R inv ag 3.5µM

Compound activity: PubChem BioAssay, National Center for Advancing Translational Sciences (NCATS)
